# Active and inactive are the calls of the source. No rule for the calls is given here.
# Assay: C difficile toxins, biochemical counterscreen, UDPG substrate absence, confirmatory dose response (AID 720650)
# Details: series mostly up to 19.5 µM; activity change, negative = inhibition: at the top concentration
Structure (SMILES),"activity change, negative = inhibition",AC50
Cc1noc(C)c1NC(=O)N(C)C[C@@H]1Oc2ccc(NC(=O)C3CCCCC3)cc2C(=O)N([C@@H](C)CO)C[C@H]1C,-8.93% (inactive),
CNC(=O)C1CCN(S(=O)(=O)c2c(C)noc2/C=C/c2ccc(C)cc2)CC1,-2.85% (inactive),
CCOC(=O)c1[nH]nc(-c2cc(CC)c(O)cc2O)c1-c1cscn1,-9.39% (inactive),
CC(=O)c1cccc(OCC(=O)c2cc(C)n(-c3cc(C)on3)c2C)c1,,12 µM (active)
Cc1nc(S(=O)(=O)N(C)Cc2ccccc2)c(C#N)c(C)c1Cl,-9.25% (inactive),
O=C1NN=C2CCCCCCC12 (centres undefined),-4.67% (inactive),
CCCNC(=O)C1CCN(S(=O)(=O)c2c(C)noc2/C=C\c2ccc(OC)cc2)CC1,-7.57% (inactive),
CCOC(=O)c1ccc(-n2c(CCC(=O)O)ccc2-c2ccc(F)cc2)cc1,10.7% (inactive),
O=CN(c1ccccc1)c1ccc2ccccc2c1,8.32% (inactive),
COc1ccc(C)cc1NC(=O)C(OC(=O)C1=NNC(=O)CC1)c1ccccc1 (centres undefined),1.41% (inactive),
COCCN(C(=O)C(C)C)c1nnc(-c2ccc(C(C)(C)C)cc2)s1,5.33% (inactive),
Cc1cc(C)nc(SCC(=O)c2ccc(O)c(O)c2)n1,4.35% (inactive),
CCOC(=O)c1sc(=S)[nH]c1C,,> 39 µM (inactive)
CCCS(=O)(=O)NC(=O)C1(C)CCN(C(=O)c2ccco2)C1 (centres undefined),-3.37% (inactive),
Cc1ccc(N/N=C/c2c(O)n(-c3ccccc3)c(=O)[nH]c2=O)cc1,,0.875 µM (active)
C[C@H](CO)N1C[C@H](C)[C@@H](CN(C)C(=O)Nc2ccc(C(F)(F)F)cc2)Oc2c(NS(=O)(=O)c3cccs3)cccc2C1=O,,> 39 µM (inactive)
O=C(NCc1ccccc1)C1Cc2c(-c3cccc(F)c3)ccnc2O1 (centres undefined),-12.2% (inactive),
Cn1c(SCC(=O)c2cc3ccccc3o2)nnc1-c1ccccc1,-12.4% (inactive),
COc1ccc(NC(=O)c2cc(S(=O)(=O)N3CCc4ccccc43)cn2C)cc1OC,12.5% (inactive),
CC(C)Cc1[nH]c(=O)c(C#N)c2c1CCCC2,6.43% (inactive),
CCCc1cc(=O)oc2c3c(cc(OCC(=O)NCCCn4ccnc4)c12)OC(C)(C)CC3,11.7% (inactive),
Cc1ccc(S(=O)(=O)Oc2cccc(/C=N/Nc3ccc(C(=O)O)cc3)c2)cc1,,> 39 µM (inactive)
Cc1ccc(S(=O)(=O)Nc2cccnc2Oc2ccc(Cl)cc2)cc1,-12.2% (inactive),
CNC(C(=O)c1ccccc1)C(OC)c1cccc([N+](=O)[O-])c1 (centres undefined),-4.43% (inactive),

# Reference: PubChem BioAssay AID720650 (Broad Institute, 2013)
